Measurements: PubChem BioAssay AID1346428 (National Center for Advancing Translational Sciences (NCATS), 2018)
Values joined by “and” are separate entries in the source; they are usually repeats but may differ in a detail not shown here. Equal values may be shown once. In all, about 48,000 compounds went through this assay and about 1,200 (2.5%) were called active. About 2% were inconclusive and are not listed.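 How the source made its calls: active means activation of at least 60% and not above a set upper limit (about 1 call in 100 departs from these limits); inconclusive means activation of 40% to 60%, or above that upper limit; inactive means activation under 40%.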 Only a selection was taken, and actives are over-represented in it overall. The source holds several records for some structures; these can differ, active in one and inactive in another.

biological target: Probable G-protein coupled receptor 32 (Homo sapiens) (UniProt O75388); assay: qHTS for Agonists of Human Resolvin D1 Receptor DRV1; settings: CHO-K1 GPR32 beta-arrestin PathHunter luminescence, 90 min; at 76.9 µM; stronger effect = higher value; zero percent set by DMSO-only wells; further: 0% is about no effect
Sequence (O75388 whole entry, looked up, the tested form may be a part): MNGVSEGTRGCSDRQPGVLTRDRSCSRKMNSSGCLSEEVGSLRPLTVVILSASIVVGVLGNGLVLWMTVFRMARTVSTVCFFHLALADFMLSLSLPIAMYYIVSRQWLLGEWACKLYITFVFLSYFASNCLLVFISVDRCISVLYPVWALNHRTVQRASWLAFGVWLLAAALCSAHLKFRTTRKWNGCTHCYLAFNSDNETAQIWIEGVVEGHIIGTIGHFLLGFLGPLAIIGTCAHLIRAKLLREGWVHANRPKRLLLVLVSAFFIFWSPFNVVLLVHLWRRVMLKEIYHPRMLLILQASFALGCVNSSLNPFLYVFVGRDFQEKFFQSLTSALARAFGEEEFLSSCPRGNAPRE
How it was run: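 Agonism was scored as beta-arrestin recruitment to ProLink-fused GPR32 in stably transfected CHO-K1 cells, giving a chemiluminescent beta-Gal signal; compounds were incubated 90 min at 37 °C.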

SMILES	activation
COc1ccc(N2C(=O)NC(NS(=O)(=O)c3ccc(Cl)cc3)(C(F)(F)F)C2=O)cc1 (stereo not drawn)	-2.22% (inactive)
CC(C)Cn1c(=O)c2ccccc2n2c(-c3cccc(Cl)c3)nnc12	-0.202% (inactive)
Cc1ccc(Cl)cc1N1CCN(S(=O)(=O)c2cc3[nH]c(=O)c(=O)[nH]c3cc2C)CC1	97% (active)
CCOC(=O)c1c(C)[nH]c(CCC(=O)NCCCN2CCN(c3cccc(Cl)c3)CC2)c1C	3.48% (inactive)
CCN(C(=O)Cn1c(=O)nc(-c2ccccc2)c2cc(Cl)ccc21)c1cccc(C)c1	-7.41% (inactive)
Oc1c(C(c2ccc(F)cc2)N2CCN(Cc3ccccc3)CC2)sc2nc(-c3ccco3)nn12 (stereo not drawn)	64.8% (active)
COc1ccc(-c2onc(C)c2C)cc1S(=O)(=O)NCCc1ccccc1	3.28% (inactive)
CC(C)Oc1ccc(NC(=O)c2cc3ccccc3o2)cc1	63.5% (active)
Cc1cccc(NC(=O)C2CCCN2S(=O)(=O)c2cccc3nsnc23)c1C (stereo not drawn)	8.79% (inactive)
CCOCCCNC(=O)c1cn(CC)c2ccc(S(=O)(=O)N3CCc4ccccc4C3)cc2c1=O	3.07% (inactive)
O=C(COCc1cc(-c2ccc3c(c2)OCO3)on1)N1CCN(c2cccc(Cl)c2)CC1	-10.3% (inactive)
O=C(CSc1ncc(-c2ccccc2)[nH]1)Nc1ccc(F)cc1F	-23.6% (inactive)
Cc1ccc(-c2cnc(NCc3ccc(C(C)C)cc3)n2C)cc1	-44.5% (inactive)
Cc1ccc(NC(=O)c2nc(S(=O)(=O)Cc3cccc(C)c3)ncc2Cl)cc1	-21.8% (inactive)
CCOCCn1ccc2c(OCC(=O)NCc3ccc(C)cc3)cccc2c1=O	-7.09% (inactive)
COc1cccc(-c2nnc3n(CCc4ccccc4)c(=O)c4ccccc4n23)c1O	77.1% (active)
O=C(Nc1nnc(S(=O)(=O)N2CCCc3ccccc32)s1)c1cccc(F)c1	45.3% (inactive)
CC(C)NC(=O)c1nn(-c2ccccc2F)nc1CO	-8.71% (inactive)
CCc1nc2ccc(C(=O)N3CCN(c4cccc(Cl)c4)CC3)cc2nc1CC	-29.3% (inactive)
CCC(Sc1nnc(-c2ccc(OC)cc2)c(-c2ccc(OC)cc2)n1)C(=O)NC1CCCCC1 (stereo not drawn)	-11.5% (inactive)
CC(C)(C)OC(=O)N1CCC(c2c(C(=O)Nc3ccc4c(c3)OCO4)cnn2-c2ccccc2)CC1	3.59% (inactive)
CC(C)(C)c1ccc(S(=O)(=O)N2CCN(C(=O)c3cc(-c4ccc(Br)cc4)n[nH]3)CC2)cc1	-6.87% (inactive)
COc1ccc(NC(=O)CSc2nc3ccccc3[nH]2)cc1	-10% (inactive)
Cc1ccc(OCC(=O)Nc2ccc(OCc3cc(=O)n4c(C)csc4n3)cc2)cc1C	-16.1% (inactive)
COc1ccc2c(c1)c(N1CCCC1=O)c(C(=O)Nc1ccc(OC)c(Cl)c1)n2C	3.27% (inactive)
Cc1ccccc1Cn1nc(C)c(NC(=O)c2cc(-c3ccc(F)cc3)on2)c1C	6.09% (inactive)
CC1=C(c2ccc(C)cc2)S(=O)(=O)NC1=NCCCN1CCN(c2cc(C)ccc2C)CC1	84.3% (active)

SMILES	activation
Cc1cc(F)ccc1NC1(c2ccccc2)C(=O)c2ccccc2C1=O	-74.1% (inactive)
COc1ccc(-c2noc(CCC(=O)N(C)c3ccccc3C)n2)cc1	107% (active)
Cc1ccc(N(CC(=O)Nc2cc(C)cc(C)c2)S(=O)(=O)c2cccc3nonc23)cc1	-3.71% (inactive)
COc1cccc(NC(=O)c2csnn2)c1	10.9% (inactive)
Cc1ccc(S(=O)(=O)N2CCCc3cc(NS(=O)(=O)c4cc(C)ccc4C)ccc32)cc1	-16.6% (inactive)
CCCS(=O)(=O)N1CCC(n2c(C(F)(F)F)nc3cccnc32)CC1	-3.95% (inactive)
CCCC(C(=O)OCCN(CC)CC)(c1ccccc1)c1ccccc1	60.2% (active) and -17.3% (inactive)
CN(Cc1ccco1)S(=O)(=O)c1nnc(NC(=O)c2ccccc2)s1	18.1% (inactive)
COc1ccc(-c2noc(CSc3nc4ccc(C)cc4[nH]3)n2)cc1	23.5% (inactive)
CCCOC(=O)c1c(NC(=O)c2cc3nc(-c4ccc(OC)cc4)cc(C(F)(F)F)n3n2)sc2c1CCCC2	16% (inactive)
Cc1ccccc1C(=O)N(Cc1ccc(N(C)C)cc1)CC1CCCO1 (stereo not drawn)	-21.9% (inactive)
Cc1c(NC(=O)Nc2ccc(F)c(Cl)c2)c(=O)n(-c2ccccc2)n1C	-8.62% (inactive)
COc1ccc(NC(=O)CSc2nc3ccccc3n2CC(=O)N2CCCCC2C)cc1 (stereo not drawn)	-15.6% (inactive)
Cc1cccc(Nc2cc(C)nc(-n3nc(C)cc3C)n2)c1	-20.8% (inactive)
CCc1nn(CCCN2CCN(c3cccc(Cl)c3)CC2)c(=O)n1CCOc1ccccc1	89.4% (active)
Brc1cccc(-c2nnn3c2nc(NC2CCCCC2)c2ccccc23)c1	-7% (inactive)
CCOc1ccc(NC(=O)c2cnn(-c3ccccc3)c2-n2cccc2)cc1	-6.74% (inactive)
O=C(CC1Oc2ccc(Cl)cc2NC1=O)NCc1ccccc1 (stereo not drawn)	-14.9% (inactive)
COCCCNC(=O)C1CCC(CNS(=O)(=O)c2ccc(OC)cc2)CC1 (stereo not drawn)	-7.55% (inactive)
Cc1ccccc1CNC(=O)Cn1c(C)c2cnn(-c3ccccc3)c(=O)c2c1C	-12.3% (inactive)
COC(=O)c1c(NC(=O)CCCOc2ccccc2)sc2c1CCC(C)C2 (stereo not drawn)	7.01% (inactive)
Cn1c(=O)sc2cc(NS(=O)(=O)c3ccc(C(C)(C)C)cc3)ccc21	-13.3% (inactive)
CCCCN(CCCC)CCC(O)c1cc2c(Cl)cc(Cl)cc2c2cc(C(F)(F)F)ccc12 (stereo not drawn)	98.9% (active)
CCOC(=O)N1CCc2c(sc3c2c(=O)n(-c2ccc(CC)cc2)c(=O)n3C)C1	-6.72% (inactive)
CC1=C(c2ccc(Cl)cc2)S(=O)(=O)N=C1N1CCN(c2cc(C)ccc2C)CC1	-14.2% (inactive)
Cc1ccc(/C=C(\C#N)C(=O)Nc2cc(C)ccc2C)cc1	98.1% (active)
